Screening results: PubChem BioAssay, Broad Institute
Only a sample is shown.
aSyn UTR act – Activators working through SNCA 5'UTR binding (MLPCN). alpha-synuclein 5'UTR reporter, activators screen. activity score, % (tested at 7.5 µM), hits read low. 300,000 tested, 7.1% active. AID 1814; in the data active means activity score below about -60%
The depositor's hits bear a star.

SMILES	aSyn UTR act
O=C(Cc1ccc(N2CCNC2=O)cc1)N1CCCC(Nc2cccc(F)c2)C1 (stereo unspecified)	63.8
COc1ccc(-n2ncc3c(N(C)C4CCCCC4)ncnc32)cc1	94.0
COC(=O)c1ccc(NC(=O)CNc2ccccc2)cc1	-99.1*
COc1ccc(CNc2nc3ccccc3n2C)c(OC)c1	-87.8*
Fc1ccccc1/C=N/Nc1ccc(Cl)nn1	-109.7*
O=C(Nc1ccc2c(c1)CCC2)c1ccc(Br)o1	-157.0*
CC(=O)Nc1ccc(NC(=O)c2cc(-c3cc(C)cc(C)c3O)n[nH]2)cc1	-108.2*
c1ccc(-c2cn3nc(-c4ccccc4)sc3n2)cc1	101.4
N/C(=N\OC(=O)c1ccc2ccccc2c1)c1cccc([N+](=O)[O-])c1	-67.0*
CCCCc1ccc(-c2ccc(C)cc2O)nc1	84.4
Cc1cc(NC(=O)c2ccc(Cl)cc2Cl)no1	-185.1*
COc1ccc(-c2nnc(SCc3ccccc3F)o2)cc1OC	-66.2*
Cc1ccc(N2C(=O)c3ccccc3C2O)nc1 (stereo unspecified)	72.7
Cc1nnc(NC(=O)c2csc3c2CCC(C)C3)s1 (stereo unspecified)	-99.8*
O=C(/C=C/c1cccs1)Nc1nc(-c2ccccc2)cs1	-246.3*
Cc1ccc(NC(=O)/C=C/c2ccc([N+](=O)[O-])s2)cc1	-212.4*
O=C(NCC1CCCO1)C(=O)N/N=C/c1ccc(OCc2ccccc2Cl)cc1 (stereo unspecified)	-106.3*
Cc1nc(NC(=O)c2cccs2)ccc1Br	-284.2*
O=C(COc1ccccc1Br)NCc1ccccn1	-70.7*
CC(=O)N(C)c1ccc(NC(=O)/C=C/c2ccccc2Cl)cc1	-85.5*
Cc1cccc(-c2nc(-c3ccncc3)no2)c1	-68.5*
CC1CCC2(CC1)NC(=O)N(CC(=O)Nc1ccc3c(c1)OCCO3)C2=O (stereo unspecified)	-99.5*
Cc1cc2ncn(/N=C/c3ccc([N+](=O)[O-])o3)c2cc1C	-121.7*
O=C(N/N=C/c1c(O)ccc2ccccc12)c1ccc(Br)o1	106.3
Brc1ccc(-c2cn3nc4c(nc3n2)CCCC4)cc1	93.1
SMILES	aSyn UTR act
FC(F)(F)c1cccc(-c2ccc(-c3csnn3)o2)c1	-84.8*
CN(c1cccc(NC(=O)COc2ccccc2)c1)S(C)(=O)=O	-113.2*
CCOC(=O)c1[nH]c(C)c(C(=O)c2cc(F)ccc2F)c1C	73.9
O=c1[nH]cnc2cc(-c3ccccc3)sc12	-94.5*
Cc1ccc(C(=O)CSc2nccn2-c2ccccc2)cc1	-94.8*
CCCCC(=O)Nc1ccc2c(c1)nc1n2CCOC1	-76.8*
O=C(CCc1ccccc1)Nc1ccc(Cl)cn1	-313.6*
COc1ccc(NC(=O)CSc2nc(N)c(C(=O)Nc3ccc(N(C)C)cc3)s2)cc1	-66.2*
C/C(=N\NC(=O)c1ccc(CSc2nncn2C)cc1)c1cccs1	-62.1*
COc1ccc(/C=C/c2ccc3cccc(O)c3n2)c(OC)c1OC	-91.8*
Cc1cc(O)c(C(=O)Cc2csc(C)n2)c(O)c1	-131.7*
CCc1nnc(NC(=O)c2ncc(Cl)c(Cl)c2Cl)s1	-61.7*
CN(C)c1ccc(-c2nnc(-c3ccc(S(=O)(=O)C(F)F)cc3)o2)cc1	-62.8*
O=C(CSc1ncc(-c2ccccc2)[nH]1)Nc1ccccc1F	-125.9*
Cc1ccc(/C=N/N=C/c2ccc(C)s2)s1	-199.3*
Cc1ccc(S(=O)(=O)N/N=c2\sc3ccccc3n2C)cc1	-115.2*
COc1ccccc1NC(=O)C/C(C)=N/NC(=O)c1ccccn1	-102.7*
CCC(=O)NCCc1nc2cc(NC(=O)c3ccc(F)cc3)ccc2n1C	-121.5*
CCOC(=O)c1ccc(NC(=O)c2ccco2)cc1	-188.5*
COc1cc2c(C)nc3c(cnn3-c3ccccc3)c2cc1OC	-240.5*
O=C(NCCCN1CCCC1=O)C(=O)Nc1cccc(F)c1	-107.3*
O=C(NNC(=O)c1ccc(F)cc1F)c1ccc2c(c1)OCO2	-90.2*
Cc1cc(=O)oc2cc(NC(=O)c3cccc(S(=O)(=O)N(C)C)c3)ccc12	-111.5*
O=C(COc1ccc2c(c1)OCO2)Nc1ccccc1F	-97.9*
Cc1ccc(Cl)c(OCC(=O)Nc2sc(C)c(C)c2C#N)c1	-67.6*
SMILES	aSyn UTR act
COc1ccc(C(=O)Nc2cccc(-c3ccc(N4CCOCC4)nn3)c2)cc1OC	-70.1*
CCOc1ccc(N=C(/C(C(=O)C(=O)N2CCOCC2)=C(/O)c2ccccc2)c2ccccc2)cc1	-202.9*
O=c1c2cc(-c3ccccc3)sc2nc2n1N=C(c1ccccc1)CS2	-142.1*
O=C(CSc1nnc(-c2cccnc2)o1)Nc1cccc(Cl)c1	-119.3*
Clc1ccc(-c2nnsc2SCc2ccccc2)cc1	-75.1*
CCC(=O)Nc1cccc(-c2ccc(N3CCN(C)CC3)nn2)c1	-73.5*
Nn1c(Nc2ccccc2)nc2ccccc21	-99.8*
C/C(=N\NC(=O)c1sccc1-n1cccc1)c1cccs1	-80.3*
CSc1nc(N)nc(SCC(=O)c2ccccc2)c1C#N	-76.0*
Cc1ncc(CO)c(/C=N/N=C/c2ccccc2O)c1O	-88.7*
Cc1ccc(NC(=O)C2COc3ccccc3O2)cc1C (stereo unspecified)	-170.8*
COc1ccc(-c2nnc(-c3ccc(N(C)C)cc3)o2)cc1	-147.7*
COC(=O)c1cccc(NC(=O)Nc2ccc(Cl)cc2Cl)c1	-102.7*
Cc1cc(C(=O)Nc2cc(C(C)(C)C)on2)c(C)o1	-146.6*
O=C(CC(=O)c1ccccc1O)c1ccc(F)cc1	-74.8*
Cc1nnc(NC(=O)c2ccc3c(c2)OCO3)s1	-150.2*
Cc1cc(C)cc(C(=O)N2CC(=O)Nc3ccccc32)c1	110.1
COC(=O)c1cccc(C(=O)Nc2ccc(C)cc2Br)n1	-155.2*
CC1CCN(C(=O)COC(=O)c2ccccc2NC(=O)c2ccco2)CC1	-72.5*
CCOc1ccc2c(c1)c(N=O)c(O)n2C	-64.9*
COc1cccc(Nc2ncnc3ccccc23)c1	-122.6*
CCOC(=O)c1cnc(Nc2nc3ccccc3o2)nc1CSc1ncccn1	-100.1*
O=C(CSC1=NCCS1)Nc1nc2c(s1)CCCC2	-104.0*
O=C(Nc1ccc(Cl)cn1)c1cccc(F)c1	-204.1*
O=C(NC(=S)Nc1nc2c(ccc3ccccc32)s1)c1cccs1	-63.2*
SMILES	aSyn UTR act
Cc1ccc(C(=O)CSc2nnc(C(C)C)n2C)cc1C	-75.2*
COc1cccc(-c2cc(C(=O)NCC3CCCO3)on2)c1 (stereo unspecified)	-63.9*
COc1ccc(/C=N\NC(=O)c2cccc(F)c2)cc1COc1ccccc1	88.0
CC(=O)Nc1ccc2c(c1)c1ccccc1n2C(C)=O	-64.8*
Cc1ccc(NC(=O)C2CCCN(c3ncccn3)C2)c(C)c1 (stereo unspecified)	-78.5*
Cc1ccc2c(C)c(C(=O)N(C)C(C)c3ccon3)oc2c1C (stereo unspecified)	-149.2*
CC(=C\c1ccccc1)/C=C1/SC(=S)N(CCCC(=O)O)C1=O	66.6
O=C(Nc1ccc(F)c([N+](=O)[O-])c1)c1ccc2c(c1)OCCO2	-137.6*
O=C(Oc1ccc(N2C(=O)CCC2=O)cc1)c1ccccc1Cl	59.2
Cc1[nH]n(C(N)=S)c(=O)c1N=Nc1ccc(Br)cc1	-90.5*
C=CCn1c(C)cc(C(=O)COC(=O)[C@@H](NC(=O)c2ccccc2Cl)C(C)C)c1C	-69.7*
